Assay outcomes (PubChem BioAssay)
KDM4E inh – inhibitors of human JMJD2E histone demethylase | JMJD2E catalytic domain, FDH-coupled NADH fluorescence (FDH is formaldehyde dehydrogenase) | Potency, µM (top dose mostly 57.1 µM), for inactives: top-dose activity change, negative = inhibition, usual class: inhibitors | 1.6% of 230,000 active; active = well fitted inhibition curve with a large enough effect, not every such curve was filed as active; inconclusive = small, poorly fitted or top-dose-only effect, or another doubt; inactive = no such curve, though single readings can be large or run the other way;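 also: 0% = wells with enzyme and -100% = buffer wells without enzyme; nearly all actives have a fitted effect of over 50% in size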
L3MBTL1 inh – blocks human L3MBTL1; Potency, µM (series often up to 57.1 µM), inactives show at the top dose activity, negative = inhibition, hits mostly inhibitors; Q9Y468; AlphaScreen L3MBTL1–H3K9me1 peptide binding; AID 485360; 0.66% of 230,000 active; also: nearly all actives have a fitted effect of over 60% in size
Target sequence (Q9Y468 whole entry, looked up): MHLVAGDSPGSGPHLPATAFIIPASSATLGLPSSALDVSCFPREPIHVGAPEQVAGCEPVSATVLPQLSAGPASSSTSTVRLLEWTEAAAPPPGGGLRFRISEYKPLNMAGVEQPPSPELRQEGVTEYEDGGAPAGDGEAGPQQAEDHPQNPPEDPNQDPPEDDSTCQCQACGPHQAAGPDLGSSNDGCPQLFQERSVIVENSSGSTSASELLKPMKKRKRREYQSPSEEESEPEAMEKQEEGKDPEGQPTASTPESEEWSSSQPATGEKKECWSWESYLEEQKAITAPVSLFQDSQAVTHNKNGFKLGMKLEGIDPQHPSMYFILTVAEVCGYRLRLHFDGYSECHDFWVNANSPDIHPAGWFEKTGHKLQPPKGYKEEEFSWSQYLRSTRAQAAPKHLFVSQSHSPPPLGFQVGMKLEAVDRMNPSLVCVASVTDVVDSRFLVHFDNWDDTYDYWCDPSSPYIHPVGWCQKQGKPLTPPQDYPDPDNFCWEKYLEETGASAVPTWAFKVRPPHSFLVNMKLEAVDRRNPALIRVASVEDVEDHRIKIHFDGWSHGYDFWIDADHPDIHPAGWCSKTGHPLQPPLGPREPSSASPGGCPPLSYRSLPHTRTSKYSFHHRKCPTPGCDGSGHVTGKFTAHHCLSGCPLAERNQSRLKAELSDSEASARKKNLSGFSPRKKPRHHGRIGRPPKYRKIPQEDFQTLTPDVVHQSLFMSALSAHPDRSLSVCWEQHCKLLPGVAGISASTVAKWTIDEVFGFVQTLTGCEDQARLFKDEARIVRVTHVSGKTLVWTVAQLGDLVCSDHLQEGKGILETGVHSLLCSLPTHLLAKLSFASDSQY
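AlphaScreen assay: L3MBTL1 (50 nM final) was preincubated 30 min at room temperature with biotinylated H3(1-15)K9me1 peptide (75 nM final), then 30 min with library compounds; streptavidin donor and nickel chelate acceptor beads (10 ug/mL final) added, 30 min dark.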
APE1 inh-1 – APE1 (human) endonuclease inhibition | recombinant APE1, TAMRA/BHQ-2 abasic DNA cleavage fluorescence | Potency, µM (series often up to 65.8 µM), for the others: at the top dose activity change, negative = inhibition, hits mostly inhibitors | AID 2517 | 0.35% of 350,000 active;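 also: plate controls were vehicle for no effect and reference inhibitor for full effect; nearly all actives have a fitted effect of over 55% in size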
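Enzyme (0.75 nM final) and test compound are incubated 15 min at room temperature before adding 50 nM quenched THF abasic-site duplex. Cleavage dequenches TAMRA, followed at 525/598 nm over three reads one minute apart.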
RECQ1 inh-1 – blocks DNA unwinding by human RECQ1; P46063; RECQ1 DNA unwinding, red fluorescence kinetic read; Potency, µM (series often up to 57.3 µM), for the others: top-dose activity, negative = inhibition, most hits filed as inhibitors; 0.54% of 240,000 active;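 also: plate controls were vehicle for no effect and no enzyme for full effect; nearly all actives have a fitted effect of over 30% in size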
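50 nM RECQ1T1 preincubated 15 min with compound in Tris pH 8.0 buffer with MgCl2, DTT, Tween-20 and 2.5 ug/ml poly(dI-dC); started with 200 nM TAMRA/BHQ-2 forked duplex and 2 mM ATP. Unwinding read as fluorescence (525/598 nm), two reads 2 h apart.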
BLM helicase inh – inhibitors of human Bloom syndrome helicase BLM; recombinant BLM DNA unwinding, fluorescence dequenching; P54132; Potency, µM (highest dose often 56.1 µM), inactives show top-dose activity change, negative = inhibition, usual class: inhibitors; 0.2% of 350,000 active;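 also: plate controls were vehicle for no effect and no enzyme for full effect; nearly all actives have a fitted effect of over 35% in size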
DNA dye displace – counter-screen for APE1 inhibitors: DNA dye displacement | shares compounds with APE1 inh-1 | 7% of 480 active | AID 2564 | Potency, µM (top dose mostly 28.5 µM), for the others: at the highest dose activity change, negative = inhibition, most hits filed as inhibitors | DNA fluorescent dye displacement counterscreen, fluorescence;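 also: loss of thiazole orange fluorescence as the dye is displaced from duplex DNA; 0% = ThO with dsDNA and no compound and -100% = ThO without dsDNA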
EndoIV counter – counter-screen for APE1 inhibitors: inhibitors of E. coli endonuclease IV | AID 2565 | shares compounds with APE1 inh-1 | 4% of 560 active | E. coli Endo IV, fluorogenic AP-site DNA cleavage | Potency, µM (top dose mostly 27.1 µM), without a hit: at the highest dose activity change, negative = inhibition, usual class: inhibitors;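 also: plate controls were uninhibited enzyme wells for no effect and no enzyme buffer wells for full effect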
APE1 inh-2 – confirmation of inhibitors of human APE1 endonuclease; shares compounds with APE1 inh-1; purified APE1, fluorogenic abasic-site DNA cleavage; Potency, µM (top dose mostly 57.1 µM), inactives show top-dose activity change, negative = inhibition, hits mostly inhibitors; 44% of 750 active; AID 2572; also: nearly all actives have a fitted effect of over 30% in size
APE1 FP inh – APE1 (human) DNA binding inhibition, fluorescence polarization; shares compounds with APE1 inh-1; APE1 binding to TAMRA-labelled double-stranded DNA, fluorescence polarization displacement; Potency, µM (highest dose often 28.5 µM), without a hit: at the highest dose activity, negative = inhibition, usual class: inhibitors; 7% of 480 active; AID 2573
RECQ1 conf – confirmation of human RECQ1 helicase inhibitors; Potency, µM (titrated, usually from 229 µM), without a hit: top-dose activity change, negative = inhibition, hits mostly inhibitors; AID 2708; shares compounds with RECQ1 inh-1; 28% of 610 active; RECQ1 helicase DNA unwinding, fluorescence; also: nearly all actives have a fitted effect of over 45% in size
RECQ1 ADP FP – counter-screen for RECQ1 inhibitors: ADP displacement; Potency, µM (titrated, usually from 228 µM), inactives show top-dose activity change, negative = inhibition, usual class: inhibitors; shares compounds with RECQ1 inh-1; 27% of 530 active; ADP fluorescence polarization displacement counterscreen; also: nearly all actives have a fitted effect of over 45% in size
RECQ1 inh-2 – blocks human RECQ1 DNA unwinding. 15% of 1,100 active. AID 504841. Potency, µM (highest dose often 119 µM), for the others: at the highest dose activity, negative = inhibition, usual class: inhibitors. shares compounds with RECQ1 inh-1. recombinant RECQ1 DNA unwinding, red fluorescence; also: nearly all actives have a fitted effect of over 50% in size
The depositor's hits bear a star; i = inactive; ? = inconclusive; . = no result shown; [ ] = another dose, or the depositor's remark. This excerpt belongs to a sample that is enriched for hits. Unless noted, calls follow the shape of the dose curve; as a rule, active = well fitted curve in the direction sought with a large enough effect; inconclusive = small, poorly fitted or top-dose-only effect, or another doubt; inactive = no such curve, though single readings can be large; an effect the other way counts as inactive or inconclusive. Unless noted, % is scaled to controls: 0 for no effect and ±100 for the full control effect; potency is read from the fitted curve at half-maximal effect.

SMILES	KDM4E inh	L3MBTL1 inh	APE1 inh-1	RECQ1 inh-1	BLM helicase inh	DNA dye displace	EndoIV counter	APE1 inh-2	APE1 FP inh	RECQ1 conf	RECQ1 ADP FP	RECQ1 inh-2
O=C(CCCN1C(=O)/C(=C/c2ccco2)SC1=S)Nc1cccc(C(=O)O)c1	?	-86.4%	7.94µM*	8.91µM*	?	0.5%	106.5%	?	-8.8%	70.8µM*	0.2%[91.9 µM]	.
CCN(CC)CCNc1nc(C(F)(F)F)nc2c1nnn2Cc1ccccc1	.	.	17.7%	.	-0.6%	.	.	.	.	.	.	.
COC(=O)c1nnn(CC(=O)NC(=O)Nc2c(C)cccc2C)c1C(=O)OC	-2.7%	6.0%	-5.7%	-3.1%	2.3%	.	.	.	.	.	.	.
COc1ccc(NC(=O)c2cc(-c3ccco3)nc3ccccc23)cc1S(=O)(=O)N1CCOCC1	?	-85.7%	3.98µM*	?	?	12.6µM*	2.7%	12.6µM*	?	.	.	?
O=c1c(O)c(-c2ccc(O)cc2)oc2cc(O)cc(O)c12	?	.	?	-22.7%	-7.3%	.	.	.	.	.	.	.
CCOC(=O)c1ccc(N2CCN(c3ccccc3F)CC2)c(NC(=O)Nc2ccc(Cl)c(Cl)c2)c1	.	.	.	.	-8.0%	.	.	.	.	.	.	.
Cc1cc(=O)n2[nH]c(-c3ccsc3-n3c(C)ccc3C)cc2n1	?	.	3.55µM*	8.91µM*	7.94µM*	-10.5%	9.6%	?	3.2%	50.1µM*	31.6µM*	?
CC1(C)SC2C(N3C(=O)C(c4ccccc4)NC3(C)C)C(=O)N2C1C(=O)O (centres undefined)	?	.	.	14.1µM*	-7.5%	-8.1%[57.1 µM]	14.3%[57.1 µM]	?	?	89.1µM*	31.6µM*	.
Cc1c(-n2c(SCC(C)C)nc3ccccc3c2=O)c(=O)n(-c2ccccc2)n1C	11.5%	1.1%	0.4%	i	-0.3%	.	.	.	.	.	.	.
O=C1C=C(O)c2cccc(O)c2C1=O	7.94µM*	.	?	?	-0.4%	-3.4%	-2.7%	-4.1%[24.4 µM]	1.9%	.	.	-10.7%
COCCCNC(=O)c1oc2c(c1C)-c1nn(Cc3ccccc3Cl)cc1CC2	.	.	.	.	-6.5%	.	.	.	.	.	.	.
CC1(C)CCCN(C(=O)c2coc(=O)c(Br)c2)C1	?	6.31µM*	3.98µM*	11.2µM*	29.7%	.	.	1.26µM*	.	20µM*	-6.4%[91.9 µM]	.
CCn1c(SCC(=O)O)nc2sc3c(c2c1=O)CCC3	-4.9%	.	22.4µM*	?	-8.5%	-4.7%	12.3%	?	-8.3%	.	.	?
C#CCOCCOCCOCCNc1nc(N2CCN(C(=O)[C@H](CCCCN)n3cc([C@@H](N)CC(C)C)nn3)CC2)nc(N2CCN(C(=O)[C@H](CCCCN)n3cc([C@@H](N)CC(C)C)nn3)CC2)n1	7.0%	-5.6%	-4.3%	38.4%	51.5%	.	.	.	.	.	.	.
CCN1/C(=C/c2ccc3cc(C)ccc3[n+]2C)Sc2ccc3sccc3c21	-9.0%	-23.2%	2.7%	-6.7%	2.0%	.	.	.	.	.	.	.
NCCc1ccc(O)c(O)c1	12.6µM*	2.2%	0.562µM*	14.1µM*	-9.6%	-2.6%[57.1 µM]	110.2%[57.1 µM]	?	?	?	89.1µM*	.
O=C(/C=C/c1ccc(Br)cc1)NC(=O)c1ccccc1O	-22.8%	-24.2%	-7.7%	-1.5%	-20.7%	.	.	.	.	.	.	.
COc1ccc(C(=O)CC(=O)c2ccc(C(C)(C)C)cc2)cc1	-17.1%	.	8.91µM*	31.6µM*	-15.3%	?	-2.9%[57.1 µM]	7.94µM*	?	12.6µM*	?	?
CCCCn1c(=S)[nH]c2ccc(N3CCOCC3)cc2c1=O	?	11.2%	-7.9%	1.1%	-2.5%	.	.	.	.	.	.	.
C[C@](N)(Cc1ccc(O)cc1)C(=O)O	-2.0%	.	13.1%	-2.8%	1.2%	.	.	.	.	.	.	.
O=C1c2ccccc2C(=O)N1/N=C/c1ccc(O)c(O)c1O	2.24µM*	.	0.708µM*	6.31µM*	-24.3%	-9.8%	73.2%	?	4.1%	?	35.5µM*	.
O=C(OCC1OC(OC(=O)c2cc(O)c(O)c(OC(=O)c3cc(O)c(O)c(O)c3)c2)[C@@H](OC(=O)c2cc(O)c(O)c(OC(=O)c3cc(O)c(O)c(O)c3)c2)C(OC(=O)c2cc(O)c(O)c(OC(=O)c3cc(O)c(O)c(O)c3)c2)C1OC(=O)c1cc(O)c(O)c(OC(=O)c2cc(O)c(O)c(O)c2)c1)c1cc(O)c(O)c(OC(=O)c2cc(O)c(O)c(O)c2)c1 (some centres undefined)	0.282µM*	.	.	0.0316µM*	0.0708µM*	.	5.01µM*	0.0032µM*	.	1.12µM*	?	.
Cc1c(N2C(=O)CS/C2=N\N=C\c2ccccc2O)c(=O)n(-c2ccccc2)n1C	-6.2%	-8.4%	-7.3%	i	-3.6%	.	.	.	.	19.3%	-22.5%	.
O=C(Nc1ccc(S(=O)(=O)Nc2nccs2)cc1)c1ccc(=O)[nH]c1	-15.9%	-29.0%	?	?	-28.0%	.	.	.	.	.	.	?
COc1ccc(-c2nnc3ccc(SCC(=O)Nc4nccs4)nn23)cc1OC	0.2%	6.8%	3.2%	-2.2%	13.1%	.	.	.	.	.	.	.
SMILES	KDM4E inh	L3MBTL1 inh	APE1 inh-1	RECQ1 inh-1	BLM helicase inh	DNA dye displace	EndoIV counter	APE1 inh-2	APE1 FP inh	RECQ1 conf	RECQ1 ADP FP	RECQ1 inh-2
Cc1c2c(c(O)c3c(O)cccc13)C(=O)O[C@H]2C1C(N(C)C)C(O)=C(C(N)=O)C(=O)[C@H]1O (some centres undefined)	.	.	2µM*	3.16µM*	17.8µM*	10µM*	-3.6%[57.1 µM]	1.41µM*	2.24µM*	39.8µM*	15.8µM*	?
CCN(CC)c1ccc(-c2nnc(SCC(=O)Nc3ccccc3C#N)n2-c2ccccc2)cc1	?	-15.3%	?	-19.6%	-12.3%	4.1%	?	?	9.1%	.	.	.
O=C1/C(=C/C=C/c2ccco2)SC(=S)N1c1ccc(O)cc1	14.1µM*	4.47µM*	7.94µM*	11.2µM*	?	?	20.4%	?	9.4%	?	-11.7%[91.9 µM]	.
NC(=O)C1CCN(C2CC(=O)NC2=O)CC1 (centres undefined)	9.9%	?	?	-3.0%	-3.1%	-5.0%	-0.6%	?	9.0%	.	.	.
Cc1ccc(NC(=O)CN2C(=O)N/C(=C/c3ccco3)C2=O)cc1	15.8µM*	-88.1%	3.16µM*	3.98µM*	-19.0%	-10.0%	3.2%	?	-13.1%	39.8µM*	50.1µM*	.
CS(=O)(=O)NCc1nnc(SCc2c(F)cccc2Cl)o1	10.6%	0.2%	7.5%	-3.5%	-3.4%	.	.	.	.	.	.	.
